# This excerpt belongs to a sample that is enriched for hits.
# GluA2 TARP mod: GluA2-stargazin AMPA receptor complex modulation; O88602+P19491; HEK293 GluA2+stargazin, membrane potential dye (FDSS), glutamate EC50; hits were called plate by plate, in both directions; calls only at 30 µM; actives 3.5% (n = 40,000);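 active means any of four per-well response measures lying three or more SD from its plate-wide compound average, in either direction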
# GIRK2 activator: Activates human GIRK2-containing potassium channels. activation (% efficacy), % for hits at 37.5 µM. 34,000 tested, under 10 active. P48051. HEK293 GIRK2/NPY4 cells, thallium flux fluorescence. AID 1259324;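 active means primary screen hit, no activity in plain HEK293 cells, and in GIRK2-only cells above 5% efficacy rising with concentration; inactive means the rest, including fluorescent compounds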;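 further: efficacy is normalized control-subtracted fluorescence 15 s after thallium addition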
# Calls only; . = inactive; / = not tested or not shown; + = active, no number.
SMILES,GluA2 TARP mod,GIRK2 activator
COc1ccc(NC(=O)c2ccc(S(=O)(=O)N3CCCCC3)cc2)cc1OC,.,/
Cc1cc(C)c(-c2ccc(SCC(=O)NCc3ccc4c(c3)OCO4)nn2)cc1C,+,.
CCNC(=O)C(=O)NCc1ccsc1,.,.
COc1ccc(CCNC(=O)Nc2ccc3c(c2)N(C(=O)c2ccccc2)CCC3)cc1,/,.
CCOc1cc(S(=O)(=O)Nc2ncccc2C)c(OCC)cc1C,/,.
Cc1ccc2c(CC(=O)Nc3ccc(OC(F)(F)F)cc3)cc(=O)oc2c1,.,.
Cc1noc(C2CN(S(=O)(=O)c3cccs3)C2)n1,.,.
O=S(=O)(NCCN1CCOC(c2ccccc2)C1)c1cc(Cl)ccc1Cl (stereo not drawn),/,.
COc1ccc(NC(=O)Cn2c(=O)n(C(C)C)c(=O)c3nscc32)cc1OC,.,.
CCc1ccc(S(=O)(=O)Nc2ccc(N3CCCCC3=O)c(OC)c2)s1,.,.
O=c1ccc(-c2cccs2)nn1CCCNS(=O)(=O)c1cccc(C(F)(F)F)c1,+,.
Cc1c(Cl)ccc2sc(N3CCN(C(=O)c4ccn(C)n4)CC3)nc12,.,.
O=C(c1cccc([N+](=O)[O-])c1)N(CCN1CCOCC1)c1nc2ccc(F)cc2s1,.,/
O=S(=O)(NCC(O)c1ccc(C(F)(F)F)cc1)c1ccc(OC(F)(F)F)cc1 (stereo not drawn),+,/
C#CCn1c(SCCOc2cccc(OC)c2)nc2ccccc21,+,/
Cc1ccc(Nc2cc(N3CCN(C(=O)c4ncccn4)CC3)nc(C)n2)cc1,+,.
CC(C)c1cc(=O)[nH]c(-n2nc(-c3ccco3)cc2NC(=O)c2cc(-c3ccco3)on2)n1,.,.
CCN(CC)S(=O)(=O)c1ccc(C(=O)Nc2cc(-c3cccs3)nn2CCO)cc1,+,.
O=C(c1ccc([N+](=O)[O-])s1)N(CCN1CCOCC1)c1nc2c(F)cccc2s1,.,.
O=C(CSCc1ccccc1)NCC1CCN(C(=O)c2cc3ccccc3o2)CC1,.,.
COc1ccc(S(=O)(=O)N2CCCCC2CC(=O)NCCCc2ccccc2)cc1 (stereo not drawn),.,/
O=C(Nc1ccc2c(c1)N(C(=O)C1CC1)CC2)c1cc(Br)ccc1Cl,.,.
COc1ccc(-c2ccc(=O)n(CCNS(=O)(=O)c3c(C)cc(C)cc3C)n2)cc1,.,/
COC1CCN(C(=O)c2nc3ccccc3s2)CC1,.,/
O=C(Nc1ccc(O)c(-c2nc3ccccc3s2)c1)c1ccno1,.,.
SMILES,GluA2 TARP mod,GIRK2 activator
COc1cc([N+](=O)[O-])ccc1NC(=O)c1ccc(=O)n(Cc2cccc(C(F)(F)F)c2)c1,.,.
COc1ccc(CCNC(=O)C(=O)Nc2ccc(NC(C)=O)cc2)cc1,+,.
Cc1cc(C)nc(Nc2nc(N)c3ccccc3n2)n1,+,/
COc1ccc(CC(=O)Nc2ccc(Nc3ccc(C)nn3)cc2)cc1,.,.
COc1ccc(S(=O)(=O)Cc2nc(-c3ccccc3Cl)no2)cc1,.,.
CCOc1coc(C(=O)Nc2ccc(Cl)c(Cl)c2)cc1=O,.,.
CCc1nc(-n2nc(C)cc2N)c2c3c(sc2n1)CCC3,+,.
O=C(Nc1ccc2cn[nH]c2c1)c1ccc(=O)[nH]n1,+,.
CCOc1ccc2nc(NC(=O)c3ccnn3C)sc2c1,.,.
O=C(CCCS(=O)(=O)c1ccc(F)cc1)N(Cc1ccccn1)c1nc2ccccc2s1,.,/
C=CCN1C(=O)/C(=C\C=C2/SCCN2C)SC1=S,+,/
CCOC(=O)c1sc(NC(=O)C2CCCN2S(C)(=O)=O)c(C(=O)OCC)c1C (stereo not drawn),.,.
COc1cccc(C(CNC(=O)C2CCN(S(C)(=O)=O)CC2)N2CCOCC2)c1 (stereo not drawn),.,.
CC(C)(CC(=O)N1CCN(c2ccccc2F)CC1)CC1=NS(=O)(=O)c2ccccc2N1,/,.
CCOc1ccc(N2C(=O)/C(=C\c3ccc(O)cc3)SC2=S)cc1,+,/
CCOC(=O)c1ccc(NC(=O)Cn2cc(OC)c(=O)cc2CSc2nnc(C)s2)cc1,.,.
CSCCn1c(=NC(=O)c2cc(C)no2)sc2ccccc21,.,.
COc1ccc(CCNC(=O)c2cccc3c4c([nH]c23)CCCC4)cc1,.,.
COc1ccc(CCC(=O)N2CCN(c3nccn3-c3cccc(Cl)c3)CC2)cc1,.,.
CCOc1cc(/C=C2\SC(=S)N(c3ccccc3Br)C2=O)ccc1O,.,/
COc1ccc(OC)c2sc(N(CCN3CCOCC3)C(=O)/C=C/c3ccc([N+](=O)[O-])cc3)nc12,.,.
CCOC(=O)c1ccc(S(=O)(=O)N2CCN(c3ccc4nnc(CC)n4n3)CC2)cc1,.,.
CC(C)Sc1cccc(C(=O)Nc2sccc2C(N)=O)c1,+,/
O=C(Nc1nc2ccccc2s1)c1ccc(=O)n(Cc2cccc([N+](=O)[O-])c2)c1,.,.
CCCC(=O)Nc1ccc(C(=O)NCCNC(=O)c2ccccc2OC)cc1,.,.
SMILES,GluA2 TARP mod,GIRK2 activator
COc1cc(S(=O)(=O)Nc2cc(Cl)ccc2O)c(OC)cc1Cl,+,.
CN(C)C(CNC(=O)Cc1ccc(-c2ccccc2)cc1)c1ccccc1 (stereo not drawn),.,/
Cc1ccc(S(=O)(=O)NCc2cccnc2)c(C)c1N(C)S(=O)(=O)c1ccc(Cl)cc1,+,.
COc1nn(C)cc1C(=O)NCC(=O)NCC(F)(F)F,.,.
COc1ccccc1-c1nnc(NC(=O)Cc2ccc(S(C)(=O)=O)cc2)o1,+,/
COC(=O)c1c(NC(=O)C2CCCCN2S(C)(=O)=O)sc2c1CCC(C)C2 (stereo not drawn),.,.
O=S(=O)(c1ccc(Cl)cc1)c1nc(-c2ccccc2F)oc1N1CCOCC1,.,.
COc1ccc(-n2nnnc2SC(C)C(=O)Nc2ccc(C(=O)O)cc2)cc1 (stereo not drawn),+,/
O=C1NC(=O)C2(CCN(C(=O)c3cc4ccccc4oc3=O)CC2)N1,.,.
CCc1cccc2sc(N3CCN(C(=O)C4CCCN(S(C)(=O)=O)C4)CC3)nc12 (stereo not drawn),.,.
C=CCN1C(=O)SC(CC(=O)Nc2ccc(C(=O)OC)cc2)C1=O (stereo not drawn),.,.
O=S(=O)(/C=C/c1ccccc1)N1CCN(c2ccc(-c3ccco3)nn2)CC1,.,.
O=C(Cc1cccs1)Nc1sc2ccccc2c(=O)c1-c1ccc2c(c1)OCO2,.,.
Cn1c(=O)c(C(=O)Nc2ccc(S(N)(=O)=O)cc2)cc2cccnc21,+,.
COc1cc(/C=C2\SC(=S)N(c3ccc(NC(C)=O)cc3)C2=O)ccc1O,.,/
CCc1ccccc1NC(=O)Cc1cc(-c2ccc(F)cc2)on1,.,.
Cc1ccc(Cl)cc1N1CCN(C(=O)c2cc3cc(Br)ccc3oc2=O)CC1,.,.
COc1cc(/C=C2\SC(=S)N(c3ccc(O)cc3)C2=O)cc(OC)c1OC,.,/
COc1ccc(C)cc1NC(=O)C(=O)NCCCN1CCOCC1,.,/
O=C(O)c1[nH][nH]c(=O)c1CCO,.,.
CC1Cc2cc(-c3cc(CC(=O)NC4CCCC4)no3)ccc2O1 (stereo not drawn),+,.
COc1ccc(CCNC(=O)CC2CCCCN2S(=O)(=O)c2ccc(F)cc2)cc1 (stereo not drawn),+,/
O=C(CCS(=O)(=O)c1ccc(Cl)cc1)Nc1nnc(-c2ccccn2)o1,+,.
